The text below walks through data of PubChem BioAssay (Tox21).

SMILES strings stand for the structures. Results filed as inconclusive are left out. Where a call stands in place of a potency, no number is given. The source made the active and inactive calls. Calls follow the shape of the dose curve; as a rule, active = well fitted activation curve with a large enough effect in the repeat runs; inconclusive = weak or mixed curves; inactive = flat fitted curve, though single readings scatter.

A short description of this experiment: A CellTox Green Cytotoxicity Assay to monitor cytotoxicity in HEK293 cells - 32 hour (AID 1224881). Also: nearly all actives have a fitted effect of over 40% in size. The following applies: CellTox Green fluorescence; series mostly up to 76.8 µM. From the text: National Center for Advancing Translational Sciences [NCATS]
NIH Chemical Genomics Center [NCGC]
U.S. Environmental Protection Agency [EPA]
National Institutes of Environmental Health Sciences [NIEHS]
National Toxicology Program [NTP]
Cell-based models are critical for drug discovery. Determining the natural cytotoxic effects resulting from test compounds is an essential research activity. A CellTox Green Cytotoxicity Assay to monitor cytotoxicity in real time of continues cell culture during 40 hours of the compound treatment was used to screen Tox21 10K library compounds in Hek293 cells. CellTox Green Cytotoxicity Assay is a nonlytic, homogeneous, biofluorescent method to measure cytotoxicity in cell culture after experimental manipulation. The assay system uses a proprietary asymmetric cyanine dye that is excluded from viable cells but preferentially stains the dead cell's DNA. […] Viable cells produce no appreciable increases in fluorescence. Therefore, the fluorescence signal produced by the binding interaction with dead cell DNA is proportional to cytotoxicity.
The mixture of Hek293 cell suspension and reagents were dispensed at 600cells/6 ul/well in 1536-well tissue culture treated black solid bottom plates using a Multidrop dispenser. After the assay plates were incubated at a 37 C/5% CO2 incubator for 5 hours, 23 nL of compounds dissolved in DMSO, positive and negative controls was transferred to the assay plate by a pintool work station. The plates were incubated at 37 C for 40 hours. The fluorescence intensity were measured at 0h, 8h, 16h, 24h, 32h and 40h time points using ViewLux plate reader during compound treatment.
Regarding `OCC(O)CCl` (stereo not given), the Potency result was “inactive”.
Turning to `COP(=S)(OC)Oc1ccc(SC)c(C)c1`, the Potency entry is “inactive”.
Regarding `CCCCC(CC)C(=O)Cl` (stereo not given), the Potency result was “inactive”.
The same measure for `CC[N+](=O)[O-]`: “inactive”; for `N#Cc1cccc(C#N)c1`: “inactive”.
As to `CCOC(=O)CC(SP(=O)(OC)OC)C(=O)OCC` (stereo not given), the Potency result was “inactive”.
The same measure for `CCCOC(=O)c1ccccc1C(=O)OCCC`: “inactive”.
The same measure for `Sc1ccccc1`: “inactive”; for `OC[C@@H](O)[C@H]1O[C@@H]2O[C@H](C(Cl)(Cl)Cl)O[C@@H]2[C@H]1O`: “inactive”.
In the case of `Cc1ccc(N=C=O)cc1N=C=O`, the Potency entry is “inactive”.
`CN(C)C(=O)Nc1cccc(C(F)(F)F)c1`: the Potency entry is “inactive”.
The same measure for `O=S(=O)(O)OOS(=O)(=O)O`: “inactive”.
Take `CN(C)C(=O)C(c1ccccc1)c1ccccc1`: the Potency entry was “inactive”.
In the case of `CNc1cnn(-c2cccc(C(F)(F)F)c2)c(=O)c1Cl`, the Potency entry is “inactive”.
The same measure for `COc1cc(-c2ccc(N)c(OC)c2)ccc1N`: “inactive”; for `C[C@]12CC[C@H](O)CC1=CC[C@@H]1[C@@H]2CC[C@]2(C)C(=O)CC[C@@H]12`: “inactive”; for `ClC(Cl)c1ccccc1`: “inactive”.
The same measure for `CN1C(=O)CCS(=O)(=O)C1c1ccc(Cl)cc1` (stereo not given): “inactive”; for `CC(C)(C)C(=O)CCl`: “inactive”.
The same measure for `[N-]=[N+]=CC(=O)OC[C@H](N)C(=O)O`: “inactive”.
As for `Cc1ccc(O)c(C)c1`, the Potency result was “inactive”.
The same measure for `Cc1cc(Cl)ccc1OC(C)C(=O)O` (stereo not given): “inactive”; for `Nc1ncc([N+](=O)[O-])s1`: “inactive”.
The same measure for `Cl[C@H]1OCCO[C@@H]1Cl`: “inactive”; for `O=[N+]([O-])c1ccc(Cl)cc1`: “inactive”.
The same measure for `CNCC(O)c1ccc(O)cc1` (stereo not given): “inactive”; for `CNC(=O)Oc1cccc2ccccc12`: “inactive”.
With `C/C=C/c1ccc2c(c1)OCO2`, the Potency entry was “inactive”.
With `CC(=O)/C=C/c1ccccc1`, the Potency entry was “inactive”.
As for `CC(C)CCCCCCOC(=O)c1ccccc1C(=O)OCCCCCCC(C)C`, the Potency entry is “inactive”.
With `Nc1ccc(N)cc1`, the Potency entry is “inactive”.
The same measure for `O=C(O)COc1ccccc1`: “inactive”; for `c1ccc2c(c1)CCCC2`: “inactive”.
The same measure for `CN(C)NC(=O)CCC(=O)O`: “inactive”; for `CC(=O)C1CCOC1=O` (stereo not given): “inactive”.
The same measure for `C=C(C)C(=O)OCC(CC)CCCC` (stereo not given): “inactive”.
Consider `CCOP(=S)(OCC)Oc1ccc([N+](=O)[O-])cc1`, for which the Potency entry is “inactive”.
Turning to `Cc1cccc(C)c1NC(=O)CN1CCCC1=O`, the Potency result was “inactive”.
The same measure for `Nc1cccc(Cl)c1`: “inactive”; for `Cc1ccccc1N`: “inactive”.
